Our source for the growth values is PubChem BioAssay (NCI).

Molecules are shown by their SMILES. Compounds without any hit were thinned out: in the full panel of roughly 83,000, 20% have a hit.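 Activity criterion: percent growth below 10, measured after cells in 96-well plates were exposed to a single compound concentration for 48 hours.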 Values without a mark were called inactive. The source made the active and inactive calls.

In one test the test system is UACC-62 melanoma. As to the kind of experiment: NCI-60 one-dose screen, 48 h (100 = growth as untreated, 0 = no growth, -100 = all killed). Particulars: 10 µM unless noted.
As to `NS(=O)(=O)c1ccc(-n2nc(-c3ccc(Cl)cc3)ccc2=O)cc1`, the growth was 61.4%.
Same read-out and setting: the figure for `Nc1nc(Cl)cc(NCCCCNc2cc(Cl)nc(N)n2)n1` is 101%.
Still for that read-out and setting: the figure for `Fc1ccc(/C=N/n2c(-c3cc(Cl)cc(Cl)c3Cl)nn(CNc3ccc(Cl)nn3)c2=S)cc1` is 86.7%; for `COc1cc(-c2nc3ccccc3s2)ccc1OCc1nc2n(n1)S(=O)(=O)c1ccccc1N2C` it is 103%; for `Cc1c(Cl)ccc2c(C(=O)Cl)cc(-c3ccccc3)nc12` it is 92.7%.
`CN1CCN(Cn2nc(-c3cc(Cl)cc(Cl)c3Cl)n(/N=C/c3ccc(Cl)cc3)c2=S)CC1`: the growth is 90%.
For the compound `COc1cc2nc(C(=O)N3CCCCC3)cc(Nc3ccccc3)c2cc1OC`, the growth is 104%.
Consider `COc1ccccc1N1CCN(CC(O)COc2c(Br)c(Br)c(Br)c3c2OC(C)(C)C3)CC1` (stereo not drawn), for which the growth was 56.6%.
On the same count and under the same terms, the figure for `COc1cc(Cn2cc3c(c2)-c2onc(CO)c2CC3)cc(OC)c1OC` is 80.3%; for `CN1CCN(C(=O)/C=C/c2ccc([N+](=O)[O-])o2)CC1` it is 69.9%.
Still for that read-out and setting: the figure for `CC(C)C1(C(C)C)NC(=O)NC1=O` is 106%; for `COc1cc(/C=C/C(=O)c2c(C)n([O-])c3cc(C)c(C)cc3[n+]2=O)cc(OC)c1OC` it is 64%.
For `COc1cc(/C=C\c2cc(/C=C\c3ccc(O)c(OC)c3)n(C(=O)CNc3ccccc3OC)n2)ccc1O`, the growth is 79.1%.
On the same count and under the same terms, the figure for `OCc1cn(-c2ccc(Cl)cc2)nc1-c1ccc(O)cc1` is 100%.
For `CCc1c2cc(Cl)ccc2n2cc(Cc3ccccc3)[nH]c(=O)c12`, the growth is 98.2%.
On the same count and under the same terms, the figure for `Nc1ncnc2c1ccn2-c1cccc(NC(=O)c2cccc(C(F)(F)F)c2)c1` is 77.3%; for `COc1ccc(Cl)cc1NC(=O)c1cc2c([nH]1)-c1nc(NC(=O)C(C)(C)C)sc1CC2` it is 81.2%.
`COc1ccc(-c2coc3c(CO)c(O)ccc3c2=O)cc1`: the growth was 32.5%.
Still for that read-out and setting: the figure for `CC(=O)c1cc2c(c(O)c1C)C(=O)C(=O)c1c(O)cccc1-2` is -71.6% (active); for `O=C(Cn1c2ccccc2c2ccncc21)N/N=C\c1ccc2ccccc2c1` it is 7.54% (active).
On to `OC(COc1ccccc1Cl)CN1CCN(c2ccc(Cl)cc2)CC1` (stereo not drawn), for which the growth was 95.9%.
Still for that read-out and setting: in the case of `O=C(Nc1ccc(-n2ccc3c(NC(=O)c4ccccc4)nccc32)cc1)c1cccc(C(F)(F)F)c1` it was 35.4%.
In the case of `Cc1cc(N2CCOCC2)nc(N(CCNc2ccnc3cc(Cl)ccc23)Cc2ccco2)n1`, the growth is 26%.
Turning to `CCCCC(=O)Nc1nc2ccc(SCCC)cc2s1`, the growth is 43.3%.
Consider `COc1cc2ncnc(Oc3ccc(NC(=O)Nc4ccc(CN5CCOCC5)c(C(F)(F)F)c4)c4ccccc34)c2cc1OC`, for which the growth was 28%.
`FC(F)(F)c1cccc([Si](F)(c2cccc(C(F)(F)F)c2)c2cccc(C(F)(F)F)c2)c1`: the growth is 68.4%.
The same measure, in the same setting: the figure for `O=C(O)c1cccc(S(=O)(=O)c2ccccc2)c1` is 101%.
Still for that read-out and setting: the figure for `C=C1C(=O)O[C@H]2[C@H]1CC/C(COC(=O)CCCC(=O)OC/C1=C/CC[C@@]3(C)O[C@H]3[C@H]3OC(=O)C(=C)[C@@H]3CC1)=C\CC[C@@]1(C)O[C@@H]21` is -18.7% (active).
Same read-out and setting: in the case of `Cc1c(F)cccc1NC(=O)c1sc2nc3c(cc2c1N)CCCCC3` it was 27%; in that of `O=C(Nc1cccc([N+](=O)[O-])c1)Nc1cccc([N+](=O)[O-])c1`, 29.9%; in that of `O=C(N/N=C1\SCC(=O)N1c1ccccc1)c1cc(-c2cc3ccccc3o2)nn1-c1ccccc1`, 134%.
In the case of `COc1cc(-c2nc(N)n(CC(=O)Nc3ccc(/C(C)=N\O)cc3)n2)cc(OC)c1OC`, the growth is 83.6%.
On to `O=C(Cn1c2ccccc2c2ccncc21)N/N=C/c1c[nH]c2ccccc12`, for which the growth was 21.2%.
Still for that read-out and setting: the figure for `CCCN1C(=O)CSC1=Nc1ccc2cc3ccc(N=C4SCC(=O)N4CCC)cc3nc2c1` is 36.9%.
With `CCc1cccc(C)c1NC(=O)c1sc2nc3c(cc2c1N)CCCCC3`, the growth is 30.2%.
In the case of `NC(=S)NNC1CCCCC1`, the growth is 95.7%.
The same measure, in the same setting: in the case of `CC(C)(C)C(=O)Nc1nc2c(s1)CCc1ccn(S(=O)(=O)c3ccccc3)c1-2` it was 77.2%.
The same measure, in the same setting: in the case of `Nc1ncnc2c1c(-c1ccc(Oc3ccccc3)cc1)nn2C[C@@H]1SSC[C@H]1O` it was -70.4% (active).
Turning to `Cc1ccc[n+](CC(=O)c2cccc3ccccc23)c1`, the growth is 111%.

The test system of a further test is LOX IMVI melanoma. The description is as above. To be noted: 10 µM unless noted.
Consider `NS(=O)(=O)c1ccc(-n2nc(-c3ccc(Cl)cc3)ccc2=O)cc1`, for which the growth was 95.8%.
In the case of `Nc1nc(Cl)cc(NCCCCNc2cc(Cl)nc(N)n2)n1`, the growth was 96.9%.
Still for that read-out and setting: the figure for `Fc1ccc(/C=N/n2c(-c3cc(Cl)cc(Cl)c3Cl)nn(CNc3ccc(Cl)nn3)c2=S)cc1` is 96.8%; for `COc1cc(-c2nc3ccccc3s2)ccc1OCc1nc2n(n1)S(=O)(=O)c1ccccc1N2C` it is 72.3%.
With `Cc1c(Cl)ccc2c(C(=O)Cl)cc(-c3ccccc3)nc12`, the growth is 94.9%.
The same measure, in the same setting: the figure for `CN1CCN(Cn2nc(-c3cc(Cl)cc(Cl)c3Cl)n(/N=C/c3ccc(Cl)cc3)c2=S)CC1` is 90.4%.
On the same count and under the same terms, in the case of `COc1cc2nc(C(=O)N3CCCCC3)cc(Nc3ccccc3)c2cc1OC` it was 94.9%; in that of `COc1ccccc1N1CCN(CC(O)COc2c(Br)c(Br)c(Br)c3c2OC(C)(C)C3)CC1` (stereo not drawn), 18.5%; in that of `COc1cc(Cn2cc3c(c2)-c2onc(CO)c2CC3)cc(OC)c1OC`, 94.7%.
Consider `CN1CCN(C(=O)/C=C/c2ccc([N+](=O)[O-])o2)CC1`, for which the growth is 66.7%.
The same measure, in the same setting: in the case of `CC(C)C1(C(C)C)NC(=O)NC1=O` it was 102%; in that of `COc1cc(/C=C/C(=O)c2c(C)n([O-])c3cc(C)c(C)cc3[n+]2=O)cc(OC)c1OC`, 51.7%.
On the same count and under the same terms, in the case of `COc1cc(/C=C\c2cc(/C=C\c3ccc(O)c(OC)c3)n(C(=O)CNc3ccccc3OC)n2)ccc1O` it was 40.2%; in that of `OCc1cn(-c2ccc(Cl)cc2)nc1-c1ccc(O)cc1`, 92.2%.
Consider `CCc1c2cc(Cl)ccc2n2cc(Cc3ccccc3)[nH]c(=O)c12`, for which the growth was 98.2%.
The same measure, in the same setting: the figure for `Nc1ncnc2c1ccn2-c1cccc(NC(=O)c2cccc(C(F)(F)F)c2)c1` is 62.2%.
Still for that read-out and setting: the figure for `COc1ccc(Cl)cc1NC(=O)c1cc2c([nH]1)-c1nc(NC(=O)C(C)(C)C)sc1CC2` is 53.4%; for `COc1ccc(-c2coc3c(CO)c(O)ccc3c2=O)cc1` it is -27.9% (active).
The same measure, in the same setting: in the case of `CC(=O)c1cc2c(c(O)c1C)C(=O)C(=O)c1c(O)cccc1-2` it was -49.2% (active).
Take `O=C(Cn1c2ccccc2c2ccncc21)N/N=C\c1ccc2ccccc2c1`: the growth is 19.4%.
The same measure, in the same setting: in the case of `OC(COc1ccccc1Cl)CN1CCN(c2ccc(Cl)cc2)CC1` (stereo not drawn) it was 104%; in that of `O=C(Nc1ccc(-n2ccc3c(NC(=O)c4ccccc4)nccc32)cc1)c1cccc(C(F)(F)F)c1`, 6.29% (active).
The same measure, in the same setting: the figure for `Cc1cc(N2CCOCC2)nc(N(CCNc2ccnc3cc(Cl)ccc23)Cc2ccco2)n1` is 18.1%; for `CCCCC(=O)Nc1nc2ccc(SCCC)cc2s1` it is 43.2%; for `COc1cc2ncnc(Oc3ccc(NC(=O)Nc4ccc(CN5CCOCC5)c(C(F)(F)F)c4)c4ccccc34)c2cc1OC` it is 21.5%.
Still for that read-out and setting: the figure for `FC(F)(F)c1cccc([Si](F)(c2cccc(C(F)(F)F)c2)c2cccc(C(F)(F)F)c2)c1` is 72.9%.
As to `O=C(O)c1cccc(S(=O)(=O)c2ccccc2)c1`, the growth is 99%.
On the same count and under the same terms, in the case of `C=C1C(=O)O[C@H]2[C@H]1CC/C(COC(=O)CCCC(=O)OC/C1=C/CC[C@@]3(C)O[C@H]3[C@H]3OC(=O)C(=C)[C@@H]3CC1)=C\CC[C@@]1(C)O[C@@H]21` it was -70.3% (active); in that of `Cc1c(F)cccc1NC(=O)c1sc2nc3c(cc2c1N)CCCCC3`, 50.4%; in that of `O=C(Nc1cccc([N+](=O)[O-])c1)Nc1cccc([N+](=O)[O-])c1`, 51.3%.
`O=C(N/N=C1\SCC(=O)N1c1ccccc1)c1cc(-c2cc3ccccc3o2)nn1-c1ccccc1`: the growth is 107%.
Take `COc1cc(-c2nc(N)n(CC(=O)Nc3ccc(/C(C)=N\O)cc3)n2)cc(OC)c1OC`: the growth was 99.6%.
For `O=C(Cn1c2ccccc2c2ccncc21)N/N=C/c1c[nH]c2ccccc12`, the growth is 33.3%.
With `CCCN1C(=O)CSC1=Nc1ccc2cc3ccc(N=C4SCC(=O)N4CCC)cc3nc2c1`, the growth is 11.4%.
On the same count and under the same terms, the figure for `CCc1cccc(C)c1NC(=O)c1sc2nc3c(cc2c1N)CCCCC3` is 45.1%.
For the compound `NC(=S)NNC1CCCCC1`, the growth was 97.6%.
`CC(C)(C)C(=O)Nc1nc2c(s1)CCc1ccn(S(=O)(=O)c3ccccc3)c1-2`: the growth is 84.5%.
Still for that read-out and setting: the figure for `Nc1ncnc2c1c(-c1ccc(Oc3ccccc3)cc1)nn2C[C@@H]1SSC[C@H]1O` is 10.7%.
Still for that read-out and setting: the figure for `Cc1ccc[n+](CC(=O)c2cccc3ccccc23)c1` is 104%.
